Several values for one entry are separate records, joined by “and”; a condition that tells them apart may be missing. Equal entries are not always repeated. Compounds without any hit were thinned out: in the full panel of roughly 83,000, 20% have a hit.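 The endpoint reported here, percent growth, reads 100 for growth as untreated, 0 for no net growth and -100 for all cells dead.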 Values without a mark were called inactive. Activity calls are given as the source filed them. The calls were made as follows: active = growth percent below 10; inactive = the rest.
The compounds below were run on HL-60(TB) leukemia (assay: NCI-60 one-dose screen, 48 h (100 = growth as untreated, 0 = no growth, -100 = all killed)). Settings: 10 µM unless noted.

Structure (SMILES)	growth
CN(C)C(C(N)=O)c1ccc(Cl)cc1 (stereo unspecified)	89.6%
CC[N+](CC)=c1cc2oc3cc(N(C)C)ccc3nc-2cc1C	-8.38% (active)
CCCC1CCC(O)(C(C)(O)C(=O)NC2C(=O)N3NCCCC3C(=O)N(O)C(C)C(=O)N3NCCCC3C(=O)N3NCC(O)CC3C(=O)NC(C)C(=O)OC2C(C)C)OC1CC (stereo unspecified)	-91.3% (active)
Cn1c(=O)c2c(nc3n2CCN(CCc2ccc(OCCN4CCOCC4)cc2)C3)n(C)c1=O	101%
O=C1Nc2ccc(Br)cc2/C1=N/c1nc(-c2ccccc2)cs1	73.1%
COc1cc(NC(=O)C#Cc2ccccc2)c(OC)cc1Cl	42.7%
CCOC(=O)C1=C(NC)OCC1=O	91.7%
CC(=O)OC[C@]12CCC(C)(C)C[C@H]1[C@@]1(O)[C@H](O)C[C@@H]3[C@@]4(C)CCCNC(C)(C)[C@@H]4CC[C@@]3(C)[C@]1(C)CC2	105%
Cc1cc(N(CCCNc2ccnc3cc(Cl)ccc23)Cc2cccs2)nc(Cl)n1	-3.12% (active)
O=C(/C=C/c1ccc(Cl)cc1)c1ccc(Br)cc1	81.4%
COc1cc2c(cc1OCCCCC(=O)Nc1ccc(-c3nc4ccccc4s3)cc1)N=C[C@@H]1CCCN1C2=O	-47.2% (active)
O=C(CN1CCN(c2cc3c(cc2F)c(=O)c(C(=O)O)cn3C2CC2)CC1)Nc1nc(-c2ccccc2)cs1	82.1%
COc1ccc(-c2ccc(C)n2-c2ccc(-c3nc4ccccc4s3)cc2)cc1	53.5%
COc1cc(Cn2c(-c3nonc3N)nc3ccccc32)ccc1C	-3.72% (active)
Cc1ccc2nc(SCC(=O)Nc3ccc(-c4nc5ccccc5s4)c(Cl)c3)[nH]c2c1	111%
C=C(C)[C@@H]1CC[C@]2(CO)CC[C@]3(C)[C@H](CC[C@@H]4[C@@]5(C)CC[C@H](NCO)C(C)(C)[C@@H]5CC[C@]43C)[C@@H]12	-52% (active)
CN1CCN(Cc2ccc(NC(=O)c3[nH]ncc3Nc3ncnc4[nH]ccc34)cc2)CC1	-31.4% (active)
CC[C@]12C=CCN3CC[C@@]4(c5ccc(OC)cc5N(C)[C@H]4[C@@](O)(C(=O)OC)[C@@H]1OC(=O)CCC(=O)N[C@H](Cc1c[nH]c4ccccc14)C(=O)OC)[C@@H]32	-25% [100 µM] (active)

Structure (SMILES)	growth
CN1C(=O)NC(c2ccc(Cl)cc2)(c2ccc(Cl)cc2)C1=O	78.2%
COc1cnc2c(c1)C(=O)c1c-2n(CCCNC(C)C)c(=O)c2cc(Cl)ccc12	-69.1% (active)
COc1ccc(/C=C/c2nc(Nc3ccc(Cl)cc3)c3ccccc3n2)cc1	-11.3% (active)
COc1ccc(-c2nc3c(c(-c4ccccc4)nn3-c3ccccc3)c(-c3ccc(N4CCOCC4)cc3)c2C#N)cc1	101%
Cc1cc(SCc2ccc(Cl)cc2Cl)nc(SCc2ccc(Cl)cc2Cl)n1	95.6%
CCN(CC)CCCCCCNc1ccnc2cc(Cl)ccc12	103%
O=C(OCc1ccc2cccc(O)c2n1)N1CCN(C(=O)c2cc3cc(F)ccc3[nH]2)CC1	-35.8% (active)
COc1ccc(/C=C(\C#N)c2ccc([N+](=O)[O-])cc2)c2ccccc12	85.4%
O=C(Nc1ccc(Nc2ccncc2)cc1)c1ccc(Nc2ccnc3ccc([N+](=O)[O-])cc23)cc1[N+](=O)[O-]	88.8%
COc1c(Cl)cc(Cl)c2ccc(C=C3C(=O)NC(=S)NC3=O)nc12	102%
CN1CCN(CCCOc2cccc3nc(Nc4ccc(Cl)c(F)c4)ccc23)CC1	61.9%
O=C(O)[C@@H]1c2ccccc2-c2ccccc2[C@H]1C(=O)O	91.3%
Cc1nc(/N=C(\N)NC(=O)Nc2cccc([N+](=O)[O-])c2)sc1C	39.5%
Cn1c(-c2nonc2NC(=O)c2ccc(F)cc2)nc2ccccc21	-30.1% (active)
O=[N+]([O-])c1ccc(NC2CCCCC2)nc1	110%
Oc1cccnc1CN1CCOCC1	94% and 88.5%
O=C(O)CCCN1C(=O)C2C3CCC(C3)C2C1=O (stereo unspecified)	116%
CCN1CCN(c2cc(C(=O)Nc3nc(-c4cc(OC)c(OC)c(OC)c4)cs3)cc(C(F)(F)F)c2)CC1	41.4%

From PubChem BioAssay (NCI)
